Data published in PubChem BioAssay (NCATS).
Inconclusive results are not listed. Where a call stands in place of a potency, no number is given. The source made the active and inactive calls. Calls come from the whole dose curve; as a rule, active = well fitted inhibition curve with a large enough effect; inconclusive = small, poorly fitted or top-dose-only effect; inactive = no such curve, though single readings can be large or run the other way.

These molecules were tested against Retinaldehyde dehydrogenase 3 (Homo sapiens) (UniProt P47895) (assay: qHTS for Inhibitors of the Aldehyde Dehydrogenase Family (ALDH1A3) Primary screen (AID 2061315)). Details: ALDH inhibition qHTS; series mostly up to 56 µM.

SMILES	Potency
CC(C)(C)c1ccc(C(=O)Nc2ccc(-c3nc4ccccc4[nH]3)cc2)cc1	inactive
O=c1c2ccccc2nc2sc(NCc3ccc([S+](=O)([O-])c4ccccc4)cc3)nn12	inactive
C=C1C(=O)O[C@H]2C1[C@H](OC(=O)/C(=C/CO)COC(=O)/C(C)=C/CO)CC(=C)[C@@H]1CC(=O)[C@@H](C)[C@@H]12 (stereo not given in full)	inactive
Cc1ccc(CNc2ncnc3ccc(-c4ccc5c(c4)OCO5)cc23)s1	inactive
O=C(Cn1nc(-c2ccncc2)ccc1=O)NCCc1ccccc1	inactive
O=c1c(Nc2ccc(Br)c(Br)c2)c(Nc2nnc(-c3ccncc3)s2)c1=O	inactive
O=C(O)c1ccc(S(=O)(=O)N[C@@H](Cc2ccc(O)cc2)C(=O)O)cc1	inactive
NC(=O)C1CCN(c2nc(-c3cccc4sc5ccccc5c34)cs2)CC1	inactive
Cc1ccc(N2CCN(S(=O)(=O)c3ccc4c(c3)CC(=O)N4)CC2)cc1	inactive
O=C1CCc2cc([S+](=O)([O-])Nc3ccc(N[S+](=O)([O-])c4ccc5c(c4)CCC(=O)N5)cc3)ccc2N1	inactive
O=C1c2ccccc2C(=O)N1c1ccc2ccccc2n1	inactive
Cc1ccc(N2CCN(C(=S)Nc3cc(C)ccn3)CC2)cc1	inactive
COc1cccc(-c2nc(SC)nc3sc(C(=O)NC(C)(C)C)c(N)c23)c1	inactive
COC(=O)C1C(CC(C)=O)C=CC(O)C12Oc1cc(C)cc(O)c1C2=O (stereo not given)	inactive
CS(=O)(=O)Nc1cccc(-c2cc(F)c(S(=O)(=O)N3CCN(S(=O)(=O)c4ccc5c(c4)OCCO5)CC3)cc2F)c1	inactive
COc1ccccc1O[C@@H]1O[C@H](CO)[C@H](O)[C@H](O)[C@H]1O	inactive
COc1cc(C(N)=O)nc(-c2ccccn2)c1O	inactive
Cc1cc(C)nc(NC(=S)N2CCN(c3cc(C(F)(F)F)nc4ccc(C(F)(F)F)cc34)CC2)c1	inactive
COc1cc(/C=C2/C(=O)Nc3ccccc32)cc(OC)c1O	inactive
O=C1CCCC2=C1C(c1ccn[nH]1)N=C(Nc1nc3ccccc3o1)N2 (stereo not given)	inactive

SMILES	Potency
Cc1cccc(N2CCN(C(=S)Nc3cc(C)ccn3)CC2)c1	inactive
O=C(Cc1nnc(-c2ccncc2)s1)Nc1ccc(F)c(C(F)(F)F)c1	inactive
Cc1cc(C=CC#N)cc(C)c1Nc1nc(Nc2ccc3scnc3c2)c2[nH]cnc2n1	inactive
O=C(Nc1ccc(-c2nc3ccccc3[nH]2)cc1)c1ccc2ncsc2c1	inactive
CCOc1cccc(-c2cc(-c3n[nH]c(=S)n3CC)c3ccccc3n2)c1	inactive
Cc1ccc(C#Cc2cc(-c3nn(-c4nc(C(=O)O)cs4)c(CC4CC4)c3Cc3ccc(S(N)(=O)=O)c(F)c3)ccc2F)o1	inactive
Cc1ccsc1CN(C)c1ncnc2ccc(-c3ccc4c(c3)OCO4)cc12	inactive
COc1cc2c(cc1OC)CN(C(=O)/C=C/c1c(-c3ccccc3)n(C)c3ncccc13)CC2	inactive
O=C(Nc1ccc2ccccc2c1)Nc1nnc(-c2ccccn2)s1	inactive
CN(C)c1cccc(-c2nnc(N3CCC(C(N)=O)CC3)s2)c1	inactive
Cc1ccc(NS(=O)(=O)c2ccc(-c3ccccc3)cc2)cc1C	inactive
O=c1c2ccccc2nc2sc(NCc3ccc(Sc4ccccc4)cc3)nn12	inactive
NC(=O)C1CCN(c2nc(-c3ccc(Oc4ccccc4)cc3)cs2)CC1	inactive
CC(=O)c1ccc(N2CCN(S(=O)(=O)c3ccc4[nH]c(=O)[nH]c4c3)CC2)cc1	inactive
COc1ccc2ncnc(NCc3cccs3)c2c1-c1ccc2c(c1)OCO2	inactive
Cc1c(C(=O)O)[nH]c2c1C(=O)CC(c1ccco1)C2 (stereo not given)	inactive
CCOc1cc2c(cc1OCC)CN(C(=O)c1cc3sccc3n1Cc1ccccc1)CC2	inactive
N#Cc1c(-c2ccccc2C(F)(F)F)nc2ccccc2c1NCc1ccc(-c2ccnc(C(F)(F)F)c2)cc1	inactive
COc1ccc(C2c3c(nc(CCc4ccccc4)[nH]c3=O)Oc3ccc4ccccc4c32)cc1OC (stereo not given)	inactive
CN1CCN(c2cccc(Nc3nn4c(=O)c5ccc(Br)cc5nc4s3)c2)CC1	inactive
